Source: PubChem (several laboratories)
zVAD death inh: blocks zVAD induced death of L929 cells | viability rescue, % at 10 µM | hit rate 0.38% among 220,000 | L929 zVAD necroptosis rescue, ATP luminescence, 24 h; with zVAD 60 µM;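 active = activation, scaled between plate controls, above about 75%, limit read from the data; inactive = activation under that limit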;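 also: 0% = zVAD with DMSO and 100% = DMSO alone without zVAD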
PKD1 kinase inh: inhibitors of human PKD1 kinase; PKD1 kinase fluorescence polarization assay; inhibition, % (concentration not given with the values); AID 797; hit rate 0.056% among 200,000; Q15139; in the data active = inhibition above about 50%
TNF death inh: TNF-alpha cell death inhibition in Jurkat FADD-/- cells; Jurkat FADD-/- TNF necroptosis rescue, ATP luminescence, 24 h; 0 = TNF only, 100 = no-TNF cells; activation (protection from cell death), % at 10 µM; hit rate 0.068% among 220,000; AID 463075;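 active = activation, meaning protection from cell death, of at least 50% relative to plate controls; inactive = activation below 50%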;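 also: necroptosis triggered by 40 ng/mL TNF-alpha added together with compound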
WT yeast gro inh: growth inhibition of WT yeast, mitochondrial fusion screen. mitochondrial fusion phenotypic screen, WT strain. hit rate 2.1% among 190,000. inhibition, % at 10 µM; in the data active = inhibition above about 58%; tested in S. cerevisiae
PERK inh: human PERK inhibition, primary cell-based screen; Q9NZJ5; CHO PERK-DD fusion, SEAP luminescence translation reporter; inhibition, % at 5.6 µM; hit rate 0.17% among 220,000; AID 1416;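 active = inhibition above the mean inhibition of all tested compounds plus 3 SD, set separately per screening campaign, cut at about 2.9% in these data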;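 also: PERK kinase domain activated by AP20187 dimerizer at 100 nM; 0% = DMSO with dimerizer and 100% = rapamycin at 8.4 µM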
Redox H2O2 prof: compounds producing H2O2 with reducing agent – biochemical, NIH compound library profiling, artefact control for MLSCN library redox annotation, primary screen. DTT-dependent redox cycling H2O2, phenol red/HRP absorbance; 100% = 100 µM peroxide control, 0% = buffer. activation, % at 10 µM. hit rate 0.03% among 200,000. AID 878;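 active = activation of at least 50% relative to the plate's high and low controls in the primary single-dose screen; inactive = activation below 50%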;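 also: compound incubated with DTT at 0.8 mM final as the reducing agent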
Active calls of the source: *. Only some compounds are listed: those with a hit (about 2.4% of all), similar ones and a draw of the others.

Results for Cc1c(C(=O)NCCSCc2ccc(Cl)cc2Cl)cccc1[N+](=O)[O-] ?
zVAD death inh: 0.4; PKD1 kinase inh: -3.8; TNF death inh: -0.5; WT yeast gro inh: 68.8*; PERK inh: 0.3; Redox H2O2 prof: 1.9

What do the screens show for `CCCC1Cc2nc(Cl)c(C#N)cc2CO1` (stereo not drawn)?
zVAD death inh: -0.7; TNF death inh: -1.1; PERK inh: 0.2

How did CC1(C(=O)NC(=S)NNC(=O)c2ccncc2)CCCCC1 do in these assays?
zVAD death inh: 0.1; PKD1 kinase inh: 3.8; TNF death inh: -1.4; WT yeast gro inh: 1.6; PERK inh: 0.9; Redox H2O2 prof: -0.2

How did CC(NC(=O)Cc1cccs1)c1ccccc1 (stereo not drawn) do in these assays?
zVAD death inh: 8.1; PKD1 kinase inh: -8.0; TNF death inh: 4.5; WT yeast gro inh: -13.2; PERK inh: 1.1; Redox H2O2 prof: -0.9

How did CCC(=O)c1c[nH]c(C(=O)NCc2ccco2)c1 do in these assays?
zVAD death inh: -0.4; PKD1 kinase inh: -6.9; TNF death inh: -2.8; WT yeast gro inh: -0.4; PERK inh: 0.5; Redox H2O2 prof: 0.4

How did Nc1nc(CN2CCN(c3ccccc3)CC2)nc(N2CCCc3ccccc32)n1 do in these assays?
zVAD death inh: 0.1; PKD1 kinase inh: -3.0; TNF death inh: -2.6; WT yeast gro inh: 50.6; PERK inh: 0.2; Redox H2O2 prof: 0.2

How did N#C/C(=C\c1ccc(Cl)cc1)C(=O)Nc1cccnc1 do in these assays?
zVAD death inh: -0.8; TNF death inh: -2.1; PERK inh: 0.3

What do the screens show for `COc1ccc(-c2noc(-c3cccnc3)n2)cc1OC`?
zVAD death inh: 1.3; PKD1 kinase inh: -4.4; TNF death inh: -0.4; WT yeast gro inh: 1.9; PERK inh: -0.3; Redox H2O2 prof: -0.6

Results for Cc1c(Cl)ccc2c(C(=O)NCCN3CCCCC3)cc(-c3ccccn3)nc12 ?
zVAD death inh: 34.6; PKD1 kinase inh: -6.2; TNF death inh: -5.1; WT yeast gro inh: 94.2*; PERK inh: 0.0; Redox H2O2 prof: 8.2

Results for COC(=O)C1=C(Nc2ccc(C)cc2)C=C(C)C(C(=O)OC)C1c1ccc(OC)cc1 (stereo not drawn) ?
zVAD death inh: -0.6; PKD1 kinase inh: 5.0; TNF death inh: -2.2; WT yeast gro inh: 70.3*; PERK inh: -0.9; Redox H2O2 prof: -0.3

What do the screens show for `N#CC(c1ccccc1)c1ccc2c(C(F)(F)F)cc(C(F)(F)F)nc2n1` (stereo not drawn)?
zVAD death inh: 0.5; PKD1 kinase inh: -1.8; TNF death inh: -4.1; WT yeast gro inh: 73.9*; PERK inh: -0.2; Redox H2O2 prof: 0.2

What do the screens show for `CCOc1ccc(CSCCNC(=S)Nc2ccccc2)cc1`?
zVAD death inh: -0.5; PKD1 kinase inh: -12.7; TNF death inh: -2.8; WT yeast gro inh: 71.1*; PERK inh: -0.5; Redox H2O2 prof: 0.0

How did CCOc1ccccc1-n1c(CN2CCN(C(=O)c3ccco3)CC2)nc2ccccc2c1=O do in these assays?
zVAD death inh: 0.2; PKD1 kinase inh: 4.1; TNF death inh: -8.0; WT yeast gro inh: 69.9*; PERK inh: -1.7; Redox H2O2 prof: 0.6

What do the screens show for `COc1ccc(C(=O)N/N=C(\c2ccccc2)c2ccccn2)cc1`?
zVAD death inh: 46.6; PKD1 kinase inh: -9.7; TNF death inh: -8.4; WT yeast gro inh: 68.0*; PERK inh: -1.3; Redox H2O2 prof: 0.0

Results for COc1cccc(NC(=O)NCCCSC2CCCCC2)c1 ?
zVAD death inh: 2.0; PKD1 kinase inh: 2.9; TNF death inh: 0.7; WT yeast gro inh: 1.1; PERK inh: 0.6; Redox H2O2 prof: 0.5

How did Cc1ccc2nc(NC(=O)C3CCCN(S(=O)(=O)c4cccc5nsnc45)C3)sc2c1 (stereo not drawn) do in these assays?
zVAD death inh: 0.8; PKD1 kinase inh: -3.4; TNF death inh: 0.5; WT yeast gro inh: 64.6*; PERK inh: -1.7; Redox H2O2 prof: 2.0

How did O=S(=O)(Nc1ccc(-c2csc(-c3ccccc3)n2)cc1)c1ccc(F)cc1 do in these assays?
zVAD death inh: 0.7; PKD1 kinase inh: 5.1; TNF death inh: 5.5; WT yeast gro inh: 92.4*; PERK inh: 1.0; Redox H2O2 prof: 2.8

How did CSc1nc2ccccc2n1CC(=O)Nc1ccccc1 do in these assays?
zVAD death inh: -0.5; PKD1 kinase inh: -6.9; TNF death inh: -3.9; WT yeast gro inh: 5.5; PERK inh: 0.1; Redox H2O2 prof: 0.5

Results for O=C1CCCC/C1=C\Nc1ccc(C(=O)O)c(O)c1 ?
zVAD death inh: 0.5; TNF death inh: -1.2; PERK inh: 1.6

How did COCCNC(=O)c1cc2cc(Cl)cc(Cl)c2oc1=O do in these assays?
zVAD death inh: 1.5; PKD1 kinase inh: 1.0; TNF death inh: 1.2; WT yeast gro inh: -10.8; PERK inh: 1.7; Redox H2O2 prof: -1.2

How did CC(C)(C)NC(=O)C(c1ccco1)N(C(=O)Cn1nnc(-c2ccc(F)cc2)n1)c1ccccc1F (stereo not drawn) do in these assays?
zVAD death inh: -0.7; PKD1 kinase inh: 1.1; TNF death inh: -1.9; WT yeast gro inh: 62.8*; PERK inh: -0.4; Redox H2O2 prof: 0.1

Results for Cc1cccn2c(=O)c(/C=C(\C#N)S(=O)(=O)c3ccccc3)c(Oc3ccc(Cl)cc3)nc12 ?
zVAD death inh: 2.2; PKD1 kinase inh: 2.3; TNF death inh: -6.0; WT yeast gro inh: 59.9*; PERK inh: 0.4; Redox H2O2 prof: 0.6

Results for C/C(CCC(=O)OC[C@H]1O[C@H](C#Cc2ccccc2)C=C[C@@H]1Oc1ccc(C)cc1)=N\O[C@@H](C)CN1CCCCc2nc(C)c(C)cc21 ?
zVAD death inh: 3.0; PKD1 kinase inh: -5.3; TNF death inh: -4.6; WT yeast gro inh: 20.4; PERK inh: -0.1; Redox H2O2 prof: 0.1

How did COC(=O)CNC(c1ccccc1)c1cc(C)ccc1NC(=O)c1cccc(Cl)c1 (stereo not drawn) do in these assays?
PKD1 kinase inh: -1.6; TNF death inh: -0.8; WT yeast gro inh: 70.7*; PERK inh: -0.8; Redox H2O2 prof: -0.7

How did COC(=O)c1cc(=O)n(Cc2ccc3c(c2)OCO3)c(=Nc2ccc(F)c(Cl)c2)s1 do in these assays?
zVAD death inh: -0.7; PKD1 kinase inh: -13.8; TNF death inh: -6.7; WT yeast gro inh: 20.5; PERK inh: 2.9*; Redox H2O2 prof: -1.3

What do the screens show for `O=C(CSc1nnc(-c2ccncc2)o1)N1CCc2ccccc2C1`?
zVAD death inh: 3.1; PKD1 kinase inh: -0.6; TNF death inh: -0.6; WT yeast gro inh: -12.4; PERK inh: -0.1; Redox H2O2 prof: -0.4

Results for O=C(Cc1ncon1)Nc1ccc(F)c(F)c1F ?
zVAD death inh: 0.8; TNF death inh: 9.8; PERK inh: 3.6*

Results for CC(C)c1ccccc1NC(=S)NC1CCCCC1 ?
zVAD death inh: -0.7; PKD1 kinase inh: 8.0; TNF death inh: -9.9; WT yeast gro inh: 71.5*; PERK inh: 1.3; Redox H2O2 prof: -0.3
